{"source": "ChEMBL document CHEMBL2218924", "about": "“A broad activity screen in support of a chemogenomic map for kinase signalling research and drug discovery” (Biochem J, 2013)"}
{"target": "Tyrosine-protein kinase receptor UFO (Homo sapiens) (UniProt P30530)", "sequence (P30530 whole entry)": "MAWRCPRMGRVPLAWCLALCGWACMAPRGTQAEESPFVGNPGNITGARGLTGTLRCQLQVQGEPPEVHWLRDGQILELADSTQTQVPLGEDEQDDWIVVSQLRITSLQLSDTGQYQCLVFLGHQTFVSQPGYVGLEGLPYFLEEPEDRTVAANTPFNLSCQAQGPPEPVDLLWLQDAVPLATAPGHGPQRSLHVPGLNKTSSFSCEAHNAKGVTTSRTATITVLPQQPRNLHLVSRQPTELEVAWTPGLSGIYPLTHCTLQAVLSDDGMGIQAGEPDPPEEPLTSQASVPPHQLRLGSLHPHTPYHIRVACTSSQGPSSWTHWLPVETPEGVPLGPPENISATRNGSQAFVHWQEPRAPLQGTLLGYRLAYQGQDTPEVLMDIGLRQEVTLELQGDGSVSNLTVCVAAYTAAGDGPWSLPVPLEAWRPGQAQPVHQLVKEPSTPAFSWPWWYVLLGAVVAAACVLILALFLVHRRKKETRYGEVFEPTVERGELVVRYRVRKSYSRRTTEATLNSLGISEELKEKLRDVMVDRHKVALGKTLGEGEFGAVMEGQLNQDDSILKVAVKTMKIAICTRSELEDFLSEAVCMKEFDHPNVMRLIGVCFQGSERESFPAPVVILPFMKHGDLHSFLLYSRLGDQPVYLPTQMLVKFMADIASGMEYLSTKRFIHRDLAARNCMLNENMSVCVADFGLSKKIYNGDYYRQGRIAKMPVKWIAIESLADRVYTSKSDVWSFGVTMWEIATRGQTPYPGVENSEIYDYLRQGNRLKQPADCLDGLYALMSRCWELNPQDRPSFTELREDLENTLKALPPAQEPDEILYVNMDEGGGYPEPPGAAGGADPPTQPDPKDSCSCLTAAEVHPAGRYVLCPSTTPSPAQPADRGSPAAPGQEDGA", "conditions": "at 10 µM", "units": {"residual activity": "%"}}
{"smiles": "CCN(CC)CCCCN1c2ccccc2Oc2ccc(Cl)cc21", "residual activity": 83}
{"smiles": "O=[N+]([O-])c1ccc(-c2nc(-c3ccc(F)cc3)c(-c3ccncc3)[nH]2)cc1", "residual activity": 106}
{"smiles": "Cc1ccc(S(=O)(=O)/C=C/C#N)cc1", "residual activity": 94}
{"smiles": "COc1cc2ncnc(Nc3ccc(NC(=O)c4ccccc4)cc3)c2cc1OC", "residual activity": 40}
{"smiles": "Cn1nc2c3c(cccc31)C(=O)c1ccccc1-2", "residual activity": 63}
{"smiles": "Cc1nc2cc3nc(-c4cccs4)cnc3cc2n1C", "residual activity": 68}
{"smiles": "COc1cc2ncnc(N3CCN(C(=O)Nc4ccc(Oc5ccccc5)cc4)CC3)c2cc1OC", "residual activity": 60}
{"smiles": "CC(C)n1cnc2/c(=N/c3cccc(Cl)c3)nc(NCCO)[nH]c21", "residual activity": 44}
{"smiles": "Cc1cc(Nc2nc(-c3ccccc3)nc3ccccc23)n[nH]1", "residual activity": 3}
{"smiles": "Cc1cncc2cccc(S(=O)(=O)N3CCCN(C(=O)CN)C[C@H]3C)c12", "residual activity": 74}
{"smiles": "Cc1cccc(-c2[nH]c(C(C)(C)C)nc2-c2ccc3c(c2)OCO3)n1", "residual activity": 81}
{"smiles": "N#Cc1cnc2cnc(NCc3cccnc3)cc2c1Nc1ccc(F)c(Cl)c1", "residual activity": 22}
{"smiles": "COc1ccc(S(=O)(=O)N(CCO)c2ccccc2CN(C)C/C=C/c2ccc(Cl)cc2)cc1", "residual activity": 82}
{"smiles": "c1ccc2c(-c3ccncc3)c[nH]c2c1", "residual activity": 75}
{"smiles": "c1ccc(-c2n[nH]cc2-c2ccnc3ccccc23)nc1", "residual activity": 80}
{"smiles": "O=C(Nc1cccc(Nc2nccc(Nc3cccc(C(F)(F)F)c3)n2)c1)C1CC1", "residual activity": 81}
{"smiles": "O=C1Nc2cc(Br)ccc2/C1=C1/Nc2ccccc2/C1=N\\O", "residual activity": 39}
{"smiles": "COc1ccc(OC)c2c(=S)c3ccccc3[nH]c12", "residual activity": 83}
{"smiles": "COc1cc2ncc(-c3ccccc3)nc2cc1OC", "residual activity": 84}
{"smiles": "O=C1NC(=O)c2c1c1c3ccccc3[nH]c1c1[nH]c3cc(Br)ccc3c21", "residual activity": 80}
{"smiles": "O=C(Nc1cccc(Nc2cc(Nc3cccc(C(F)(F)F)c3)ncn2)c1)C1CC1", "residual activity": 83}
{"smiles": "N#CCCc1ccc2c(c1)-c1[nH]c3ccc([N+](=O)[O-])cc3c1CC(=O)N2", "residual activity": 35}
{"smiles": "O=C1Nc2ccc(Br)cc2/C1=C\\c1cc2c([nH]1)CCCC2", "residual activity": 62}
{"smiles": "Nc1nc(Nc2ccc(S(N)(=O)=O)cc2)nn1C(=S)Nc1c(F)cccc1F", "residual activity": 2}
{"smiles": "Nc1cccc(-c2cc3c(Oc4cccc(O)c4)ncnc3[nH]2)c1", "residual activity": 39}
{"smiles": "Cc1cc2ncc(-c3ccccc3)nc2cc1C", "residual activity": 88}
{"smiles": "CO[C@@H]1[C@H](N(C)C(=O)c2ccccc2)C[C@H]2O[C@]1(C)n1c3ccccc3c3c4c(c5c6ccccc6n2c5c31)C(=O)NC4", "residual activity": 9}
{"smiles": "CC(=O)c1ccc(N2CCOCC2)cc1O", "residual activity": 85}
{"smiles": "COc1ccc(C(=O)Nc2sc3c(c2C(N)=O)CCCC3)cc1OC", "residual activity": 76}
{"smiles": "CO[C@H]1[C@@H](OC)C[C@H](C)[C@@H](OC)C2=CC(=O)C=C(NC(=O)/C(C)=C/C=C/[C@H](OC)[C@@H](OC(N)=O)/C(C)=C/[C@@H]1C)C2=O", "residual activity": 77}
{"smiles": "O=C1NC(=O)c2cc(Nc3ccc(F)cc3)c(Nc3ccc(F)cc3)cc21", "residual activity": 81}
{"smiles": "Oc1n[nH]c2nnc(-c3c(-c4ccccc4)nn4ccccc34)cc12", "residual activity": 104}
{"smiles": "O=Nc1c(-c2c(O)[nH]c3ccccc23)[nH]c2ccccc12", "residual activity": 8}
{"smiles": "N#CC(C#N)=C(N)/C(C#N)=C/c1ccc(O)cc1", "residual activity": 87}
{"smiles": "c1ccc(-c2n[nH]c3c2oc2ccccc23)cc1", "residual activity": 73}
{"target": "Protein-tyrosine kinase 6 (Homo sapiens) (UniProt Q13882)", "sequence (Q13882 whole entry, looked up)": "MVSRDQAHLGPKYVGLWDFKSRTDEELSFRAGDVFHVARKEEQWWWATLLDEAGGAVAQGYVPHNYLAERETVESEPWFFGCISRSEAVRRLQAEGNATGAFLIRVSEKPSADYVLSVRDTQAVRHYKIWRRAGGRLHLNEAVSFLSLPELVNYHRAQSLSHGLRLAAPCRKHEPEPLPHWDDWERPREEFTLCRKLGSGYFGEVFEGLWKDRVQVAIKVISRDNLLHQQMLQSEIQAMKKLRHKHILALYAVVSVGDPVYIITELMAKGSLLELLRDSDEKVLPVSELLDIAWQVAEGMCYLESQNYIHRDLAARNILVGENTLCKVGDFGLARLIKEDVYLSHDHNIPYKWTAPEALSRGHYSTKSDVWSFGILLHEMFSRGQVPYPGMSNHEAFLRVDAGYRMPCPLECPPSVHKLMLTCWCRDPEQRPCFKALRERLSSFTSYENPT", "conditions": "at 1 µM", "units": {"residual activity": "%"}}
{"smiles": "CCN(CC)CCCCN1c2ccccc2Oc2ccc(Cl)cc21", "residual activity": 118}
{"smiles": "O=[N+]([O-])c1ccc(-c2nc(-c3ccc(F)cc3)c(-c3ccncc3)[nH]2)cc1", "residual activity": 36}
{"smiles": "Cc1ccc(S(=O)(=O)/C=C/C#N)cc1", "residual activity": 107}
{"smiles": "COc1cc2ncnc(Nc3ccc(NC(=O)c4ccccc4)cc3)c2cc1OC", "residual activity": 35}
{"smiles": "Cn1nc2c3c(cccc31)C(=O)c1ccccc1-2", "residual activity": 103}
{"smiles": "Cc1nc2cc3nc(-c4cccs4)cnc3cc2n1C", "residual activity": 109}
{"smiles": "COc1cc2ncnc(N3CCN(C(=O)Nc4ccc(Oc5ccccc5)cc4)CC3)c2cc1OC", "residual activity": 98}
{"smiles": "CC(C)n1cnc2/c(=N/c3cccc(Cl)c3)nc(NCCO)[nH]c21", "residual activity": 105}
{"smiles": "Cc1cc(Nc2nc(-c3ccccc3)nc3ccccc23)n[nH]1", "residual activity": 40}
{"smiles": "COc1ccc(S(=O)(=O)N(CCO)c2ccccc2CN(C)C/C=C/c2ccc(Cl)cc2)cc1", "residual activity": 100}
{"smiles": "c1ccc2c(-c3ccncc3)c[nH]c2c1", "residual activity": 95}
{"smiles": "c1ccc(-c2n[nH]cc2-c2ccnc3ccccc23)nc1", "residual activity": 93}
{"smiles": "O=C(Nc1cccc(Nc2nccc(Nc3cccc(C(F)(F)F)c3)n2)c1)C1CC1", "residual activity": 40}
{"smiles": "O=C1Nc2cc(Br)ccc2/C1=C1/Nc2ccccc2/C1=N\\O", "residual activity": 90}
{"smiles": "COc1ccc(OC)c2c(=S)c3ccccc3[nH]c12", "residual activity": 104}
{"smiles": "O=C1NC(=O)c2c1c1c3ccccc3[nH]c1c1[nH]c3cc(Br)ccc3c21", "residual activity": 105}
{"smiles": "O=C(Nc1cccc(Nc2cc(Nc3cccc(C(F)(F)F)c3)ncn2)c1)C1CC1", "residual activity": 94}
{"smiles": "O=C1Nc2ccc(Br)cc2/C1=C\\c1cc2c([nH]1)CCCC2", "residual activity": 107}
{"smiles": "Nc1nc(Nc2ccc(S(N)(=O)=O)cc2)nn1C(=S)Nc1c(F)cccc1F", "residual activity": 49}
{"smiles": "Nc1cccc(-c2cc3c(Oc4cccc(O)c4)ncnc3[nH]2)c1", "residual activity": 0}
{"smiles": "Cc1cc2ncc(-c3ccccc3)nc2cc1C", "residual activity": 103}
{"smiles": "CO[C@@H]1[C@H](N(C)C(=O)c2ccccc2)C[C@H]2O[C@]1(C)n1c3ccccc3c3c4c(c5c6ccccc6n2c5c31)C(=O)NC4", "residual activity": 98}
{"smiles": "CC(=O)c1ccc(N2CCOCC2)cc1O", "residual activity": 108}
{"smiles": "COc1ccc(C(=O)Nc2sc3c(c2C(N)=O)CCCC3)cc1OC", "residual activity": 108}
{"smiles": "CO[C@H]1[C@@H](OC)C[C@H](C)[C@@H](OC)C2=CC(=O)C=C(NC(=O)/C(C)=C/C=C/[C@H](OC)[C@@H](OC(N)=O)/C(C)=C/[C@@H]1C)C2=O", "residual activity": 109}
{"smiles": "O=C1NC(=O)c2cc(Nc3ccc(F)cc3)c(Nc3ccc(F)cc3)cc21", "residual activity": 89}
{"smiles": "Oc1n[nH]c2nnc(-c3c(-c4ccccc4)nn4ccccc34)cc12", "residual activity": 97}
{"smiles": "O=Nc1c(-c2c(O)[nH]c3ccccc23)[nH]c2ccccc12", "residual activity": 91}
